This is an account of results in PubChem BioAssay (NCI).

About 83,000 compounds went through this panel and 20% of them were active in at least one assay; those are over-represented in the sample as a whole.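 Activity criterion: percent growth below 10, measured after cells in 96-well plates were exposed to a single compound concentration for 48 hours.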 Calls of active or inactive are those of the source.

The subject of the assay is KM12 colon. The assay can be described thus: NCI-60 one-dose screen, 48 h (100 = growth as untreated, 0 = no growth, -100 = all killed). As to conditions: 10 µM unless noted.
As to `COc1ccccc1CNCCCCCCCCCCCCN1C(=O)c2ccc3c4c(ccc(c24)C1=O)C(=O)N(CCCCCCCCCCCCNCc1ccccc1OC)C3=O`, the growth was 46.6% (inactive).

Take `Cc1nn(CC(=O)O)c2c1C(=O)CC(C)(C)C2`: the growth was 109% (inactive).

Take `CCCCCCCCCCCCCCn1c2ccccc2c2c3c(c4c5cc(OC)ccc5oc4c21)C(=O)NC3=O`: the growth is 102% (inactive).

For `COc1cccc(C2C3=C(COC3=O)N(CCO)c3cc4c(cc32)OCO4)c1` (centres undefined), the growth is 14.3% (inactive).

In the case of `CCCCCCCCCCCCCCNc1nc(CO)ncc1-c1ccc(C(F)(F)F)cc1`, the growth is 99.4% (inactive).

Regarding `CN1CCc2cccc3c2C1Cc1ccc(O)c(O)c1-3` (centres undefined), the growth is 96.4% (inactive).

Take `O=C1NC(=S)S/C1=C\c1cccc([N+](=O)[O-])c1`: the growth is 103% (inactive).

`CN(C)C(=S)SCN1C(=O)c2ccc([N+](=O)[O-])cc2S1(=O)=O`: the growth was 96.1% (inactive).

As for `O=C(Nc1ccc(Cl)c(Cl)c1)OCn1ncc2ccc([N+](=O)[O-])cc21`, the growth is 86.2% (inactive).

For the compound `CC(C)(C)[Si](C)(C)OC1[C@@H](CNC(=O)NC(=O)CCl)O[C@@H](n2cnc3c(N)ncnc32)[C@H]1O[Si](C)(C)C(C)(C)C` (some centres undefined), the growth is -82.4% (active).

With `COC(=O)c1c2c(c(C)[n+]([O-])c1C)C(=O)C=C(NCc1ccc(F)cc1)C2=O`, the growth was 1.23% (active).

As for `CCCN(CCC)c1ccc(/C=C/c2ccc3cc(OCC)ccc3n2)cc1`, the growth was 128% (inactive).

On to `CCOC(=O)c1c(Cl)c2c(n1Cc1cc(OC)cc(OC)c1)-c1oncc1CCC2`, for which the growth is 29.6% (inactive).

As to `O=c1[nH]c(=S)[nH]c(=O)n1Cc1cccc2ccccc12`, the growth is 105% (inactive).
